# High-throughput results deposited in PubChem by Sanford-Burnham Center for Chemical Genomics.
# Only some compounds are listed: those with a hit (about 4% of all), similar ones and a draw of the others.
# TIM10 inh = growth inhibitors of isogenic TIM10 control yeast, primary screen, counter-screen for tim10-1 yeast inhibitor project, luminescence, uHTS. 1.4% of 330,000 active. AID 463195, 2010. inhibition, % at 10 µM. S. cerevisiae TIM10 strain growth, BacTiter-Glo luminescence, 24 h;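 active means inhibition of 40% or more at the single tested concentration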;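 further: wild-type TIM10 isogenic control strain grown at permissive 25 °C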
# tim23-1 inh = growth inhibitors of tim23-1 mutant yeast, primary screen, luminescence, uHTS. 1.3% of 330,000 active. inhibition, % at 20 µM. AID 463212, 2010. S. cerevisiae tim23-1 growth, BacTiter-Glo luminescence, 24 h;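 active means growth inhibition of the mutant yeast at or above 50%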;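 further: temperature-sensitive mutant grown at 25 °C; plate controls were DMSO-treated mutant yeast for no effect and medium wells lacking yeast for full effect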
# tim10-1 inh = growth inhibitors of tim10-1 mutant yeast, primary screen, luminescence, uHTS; S. cerevisiae tim10-1 ts strain growth, BacTiter-Glo, 24 h; inhibition, % at 20 µM; 2.2% of 330,000 active; AID 463190, 2010;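 active means inhibition of at least 40%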;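 further: mutant grown at 25 °C; 0% = DMSO wells with yeast and 100% = wells holding no yeast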
# NALP3 yeast inh = NALP3 inflammasome inhibitors in reconstituted yeast, primary screen, luminescence, uHTS | Yeast reconstituted NLRP3/ASC/caspase-1, beta-gal luminescence, 24 h | inhibition, % at 10 µM | 0.39% of 330,000 active | AID 2825, 2010;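 active means inhibition of 50% or more; inactive means inhibition below 50%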;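 further: plate controls were induced DMSO wells for no effect and uninduced yeast grown without galactose for full effect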
# NALP1 inh = NALP1 inflammasome inhibitors in reconstituted yeast, colorimetric, S. cerevisiae, triplicate retest. inhibition, % at 10 µM. 0.61% of 280,000 active. S. cerevisiae NALP1/ASC/caspase-1 growth, X-gal OD620, 72 h; in the data active means inhibition mostly above about 24%, no sharp cut-off; inactive means mostly below about 32%
# tim10-1 conf = growth inhibitors of tim10-1 mutant yeast, confirmation, single concentration, luminescence, S. cerevisiae; AID 463213, 2010; S. cerevisiae tim10-1 ts strain growth, BacTiter-Glo, 24 h; inhibition, % at 20 µM; 56% of 7,400 active; shares compounds with tim10-1 inh;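 active means inhibition of yeast growth at or above a set limit in either of two repeat tests at 20 µM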;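 further: tim10-1 mutant grown at permissive 25 °C to find synthetic lethal compounds; 0% = DMSO yeast wells and 100% = medium wells without yeast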
# TIM10 conf = growth inhibitors of wild-type TIM10 yeast, confirmation, counter-screen for tim10-1 synthetic lethality project, single concentration, luminescence, S. cerevisiae; S. cerevisiae tim10 strain growth, BacTiter-Glo luminescence, 24 h; 63% of 4,600 active; inhibition, % at 10 µM; shares compounds with TIM10 inh;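 active means inhibition of yeast growth at or above a set limit in either of two replicates at 10 µM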;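 further: this counterscreen used the strain with wild-type TIM10; 0% = yeast with DMSO and 100% = medium wells lacking yeast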
# tim23-1 confirm = tim23-1 mutant yeast growth inhibitors, confirmation, luminescence, single concentration | shares compounds with tim23-1 inh | inhibition, % at 20 µM | 83% of 4,400 active | AID 463218, 2010 | S. cerevisiae tim23-1 growth, BacTiter-Glo luminescence, 24 h;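 active means inhibition above about 39% in either of two replicate wells at 20 µM, limit read from the data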;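 further: temperature-sensitive tim23-1 mutant grown at 25 °C; 0% = DMSO wells with yeast and 100% = medium wells without yeast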
# Starred values were filed as active, the others as inactive; x = not tested or not shown.
SMILES,TIM10 inh,tim23-1 inh,tim10-1 inh,NALP3 yeast inh,NALP1 inh,tim10-1 conf,tim23-1 confirm,others
COc1ccc2c(c1)OC[C@H]1[C@H]2N2C(=O)CN(Cc3ccc(C)cc3)C(=O)[C@@]2(C)[C@H]1c1ccccc1,12,24,20,23,x,x,x,
Cc1ccc(CCNC(=O)Cn2ncc3c([nH]c4ccccc43)c2=O)cc1,-2,21,10,-10,12,x,x,
O=[N+]([O-])c1ccc(Nc2ccccc2)c2nonc12,45*,60*,49*,22,16,37*,67*,TIM10 conf=39*
Cc1nnc(N2C(=O)c3cccc4c([N+](=O)[O-])ccc(c34)C2=O)s1,36,67*,85*,10,3,64*,68*,
O=C1C(=O)N(CCCN2CCOCC2)C(c2ccc(F)cc2)/C1=C(\O)c1ccc2c(c1)OCCO2 (centres undefined),-5,7,20,-5,-7,x,x,
CCOC(=O)C1=c2/c(=C/c3ccncc3)c(N)c(C(=O)OC)n2C(=O)C(c2ccncc2)S1 (centres undefined),21,25,25,4,4,x,x,
CCCCC(=O)NC(c1ccc(Cl)cc1Cl)c1ccc2cccnc2c1O (centres undefined),-65,-4,2,16,10,x,x,
Cc1ccc(S(=O)(=O)CNC(=S)c2cccc(C)c2)cc1,23,25,34,5,-18,x,x,
O=S(=O)(c1ccc2nc(N3CCN(c4ccccc4F)CC3)ccc2c1)N1CCCCC1,7,0,-7,9,-2,x,x,
COc1ccc(Oc2nc(C)nc3c2oc2ccccc23)cc1,21,19,17,42,19,x,x,
Cc1ccc(-c2csc(N3CCN(CCCn4c(C(F)(F)F)nc5ccccc54)CC3)n2)cc1,10,4,22,0,28,x,x,
N/C(=N\OC(=O)c1ccccc1Br)c1cccc([N+](=O)[O-])c1,41*,39,79*,26,11,84*,x,TIM10 conf=54*
COC(C/C=C\[C@H](O)[C@@H](C)OCc1ccccc1)OC,-2,7,9,4,x,x,x,
Oc1c(Br)cc(Br)cc1/C=N/NC(=S)N[C@H]1CC2C=CC1C2 (some centres undefined),46*,57*,30,13,9,x,68*,TIM10 conf=48*
Cc1ccc(-n2cc(-c3ccccc3)c3c(=O)[nH]cnc32)cc1,49*,57*,48*,-77,-42,32*,43*,TIM10 conf=-39
CN1C(=O)/C(=C/c2ccccc2Cl)Sc2ccc(C(=O)NCc3cccnc3)cc21,-7,9,-6,27,4,x,x,
Cc1ccc(/C(N)=N/OC(=O)c2ccc(Cl)cc2Cl)cc1,88*,80*,47*,13,50,25,44*,TIM10 conf=-1
S=C(NCC1CCCO1)N1CCN(c2nc(-c3ccc(Cl)cc3)cs2)CC1 (centres undefined),40*,50*,51*,19,-5,39*,52*,TIM10 conf=43*
CCCCCCCC[n+]1cccc(C(=O)N(CC)CC)c1,-3,19,-4,8,18,x,x,
C[C@@H]1CC[C@H]2C(=O)N3[C@@H](CC[C@@H](C)[C@@H]3c3ccc(Br)cc3)C(=O)N2[C@H]1c1ccc(Br)cc1,14,44,16,-6,23,x,x,
N/C(=N\OC(=O)CCC1CCCC1)c1cccc([N+](=O)[O-])c1,39,50*,48*,17,28,38*,34,
O=[N+]([O-])c1ccc(N2CCc3ccccc3C2)nc1,34,63*,66*,34,3,64*,10,
COc1cc(-n2c(=O)c3ccccc3n(Cc3cc(=O)n4ccccc4n3)c2=O)cc(OC)c1OC,9,8,4,14,17,x,x,
N/C(=N/OC(=O)c1cccc([N+](=O)[O-])c1)c1cccc([N+](=O)[O-])c1,-26,-14,20,0,4,x,x,
Cc1ccc(OCC(=O)N/N=C\c2ccc(C)o2)c([N+](=O)[O-])c1,x,x,x,x,4,x,x,
SMILES,TIM10 inh,tim23-1 inh,tim10-1 inh,NALP3 yeast inh,NALP1 inh,tim10-1 conf,tim23-1 confirm,others
Clc1cc2nc[nH]c2cc1Cl,-16,9,7,2,x,x,x,
CCn1c(O)c(/C=C2\C=NN=C2c2ccccc2)sc1=S,33,50*,51*,16,x,32*,54*,
CCN1C(=O)/C(=C\c2nc3ccccc3c(=O)n2CC)c2ccccc21,47*,56*,55*,16,21,44*,57*,TIM10 conf=33*
O=C(/C=C/c1ccc(F)cc1)c1ccccc1Br,44*,62*,47*,15,55*,64*,58*,TIM10 conf=64*
Cc1ccnc(Nc2nc(-c3sc(C)nc3C)cs2)c1,39,82*,48*,-9,x,25,58*,
COc1ccc(S(=O)(=O)N2CCN(CCOc3ccc(Br)cc3)CC2)cc1OC,13,32,20,24,x,x,x,
COc1ccc2occ(C(=O)c3ccccc3)c2c1,5,16,16,4,22,x,x,
CCCCCC(=O)NC(=S)Nc1ccc(Cl)cn1,44*,40,47*,3,24,28*,x,TIM10 conf=6
COc1ccc(CN(C)Cc2nc3scc(-c4ccccc4)c3c(=O)[nH]2)cc1OC,19,21,17,2,15,x,x,
Cc1ccc(-c2csc3ncnc(Oc4ccc5c(C)cc(=O)oc5c4)c23)cc1,13,13,23,25,29,x,x,
O=[N+]([O-])c1cc(/C=N\Nc2ccccn2)ccc1Cl,12,11,1,9,21,x,x,
CC(C)[C@H](N[C@@H](C)c1ccccc1)c1c(O)ccc2ccccc12,22,50*,45*,24,11,35*,40*,
COc1ccc(-c2nnc(OC)c3ccccc23)cc1,-14,41,22,39,18,x,x,
CCC(=O)Nc1ccc(C(=O)OCc2ccc(Cl)c(Cl)c2)cc1,4,3,10,16,6,x,x,
O=C(NC(=S)Nc1cccc(F)c1)c1cccc([N+](=O)[O-])c1,6,54*,49*,28,13,3,52*,
O=C(NC12CC3CC(CC(C3)C1)C2)c1ccc([N+](=O)[O-])o1,34,64*,57*,33,4,67*,51*,
